Measured values from the supplement of paper PMC8975748.
Structures can show the parent of a compound that is named as a salt.

tested on: Saccharomyces cerevisiae BY4741 SeMeCo community; assay: z-score of prototroph abundance vs DMSO median; higher = larger share of this subpopulation than in DMSO controls; settings: 10 µM; 24 h; SM minimal medium; subpopulation (auxotrophy): Prototroph
Outline: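 A community of Saccharomyces cerevisiae BY4741 was built from four plasmids that each restored one auxotrophy and encoded a distinct fluorescent protein. Pre-grown overnight to OD600 1.0 and diluted to 0.3, it was dispensed at 70 µl into 384-well plates acoustically predosed with library drugs for a final 10 µM, and grown 24 h in minimal SM medium. Cells were then paraformaldehyde-fixed and imaged by automated confocal microscopy. Thresholds and autofluorescence correction came from single-auxotroph fluorescent strains, and each subpopulation's abundance was scored as a z-score relative to the vehicle-well median.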

Compound	z-score of prototroph abundance
C=C[C@]1(C)C[C@@H](OC(=O)CSC(C)(C)CNC(=O)[C@H](N)C(C)C)[C@]2(C)[C@H](C)CC[C@]3(CCC(=O)[C@H]32)[C@@H](C)[C@@H]1O [Valnemulin HCl]	-0.65
C[N+]1(C)CCC(=C(c2ccccc2)c2ccccc2)CC1 [Diphemanil Methylsulfate]	-0.15
CC[C@H]1OC(=O)[C@H](C)[C@@H](O[C@H]2C[C@@](C)(OC)[C@@H](O)[C@H](C)O2)[C@H](C)[C@@H](O[C@@H]2O[C@H](C)C[C@H](N(C)C)[C@H]2O)[C@](C)(O)C[C@@H](C)/C(=N\OCOCCOC)[C@H](C)[C@@H](O)[C@]1(C)O [Roxithromycin]	-0.63
NCc1ccccc1CC(=O)N[C@@H]1C(=O)N2C(C(=O)O)=C(CSc3nnnn3CC(=O)O)CS[C@H]12 [Ceforanide]	-0.53
CC(C(=O)O)c1cccc(C(=O)c2ccccc2)c1 (stereo unspecified) [Ketoprofen]	-0.62
C#C[C@]1(O)CC[C@H]2[C@@H]3CCC4=Cc5oncc5C[C@]4(C)[C@H]3CC[C@@]21C [Danazol]	0
Cc1c(OCC(F)(F)F)ccnc1C[S+]([O-])c1nc2ccccc2[nH]1 (stereo unspecified) [Lansoprazole]	-0.04
CC(C(O)c1ccc(O)cc1)N1CCC(Cc2ccccc2)CC1 (stereo unspecified) [Ifenprodil Tartrate]	0.98
Cc1ncc([N+](=O)[O-])n1C [Dimetridazole]	0.38
CC(=O)OCC[N+](C)(C)C [Acetylcholine iodide]	1.05
CC(=O)N1CCN(c2ccc(OCC3COC(Cn4ccnc4)(c4ccc(Cl)cc4Cl)O3)cc2)CC1 (stereo unspecified) [Ketoconazole]	0.99
CN1C2CCCC1CC(NC(=O)c1nn(C)c3ccccc13)C2 (stereo unspecified) [Granisetron HCl]	-0.01
NC(=O)OCC(COC(N)=O)c1ccccc1 [Felbamate]	1.19
CC(=O)NO [Acetohydroxamic acid]	-0.09
COc1ccc2c3c1O[C@H]1C[C@@H](O)C=C[C@@]31CCN(C)C2 [Galanthamine HBr]	-0.57
CCN(CC)CC#CCOC(=O)C(O)(c1ccccc1)C1CCCCC1 (stereo unspecified) [Oxybutynin chloride]	1.15

Compound	z-score of prototroph abundance
O=C1CC2(CCCC2)CC(=O)N1CCCCN1CCN(c2ncccn2)CC1 [Buspirone HCl]	0.7
Cc1ccc(-c2cc(C(F)(F)F)nn2-c2ccc(S(N)(=O)=O)cc2)cc1 [Celecoxib]	0.84
Cc1cccc(N(C)C(=S)Oc2ccc3ccccc3c2)c1 [Tolnaftate]	0.3
O=C(Nc1cc(Cl)cc(Cl)c1O)c1c(O)c(Cl)cc(Cl)c1Cl [Oxyclozanide]	2.11
CN1CCN(CC(=O)N2c3ccccc3C(=O)Nc3cccnc32)CC1 [Pirenzepine dihydrochloride]	0.72
O=C(O)CCc1nc(-c2ccccc2)c(-c2ccccc2)o1 [Oxaprozin]	2.48
CC[C@H]1OC(=O)[C@H](C)[C@@H](O[C@H]2C[C@@](C)(OC)[C@@H](O)[C@H](C)O2)[C@H](C)[C@@H](O[C@@H]2O[C@H](C)C[C@H](N(C)C)[C@H]2O)[C@](C)(O)C[C@@H](C)C(=O)[C@H](C)[C@H]2OC(=O)O[C@@]21C [Erythromycin Cyclocarbonate]	-1.17
CN1CCC(=C2c3ccccc3C=Cc3ccccc32)CC1 [Cyproheptadine hydrochloride]	0.23
CCOc1cc(N)c(Cl)cc1C(=O)NCC1CN(Cc2ccc(F)cc2)CCO1 (stereo unspecified) [Mosapride]	0.05
C/C(=C\C(=O)OCCCCCCCCC(=O)O)C[C@@H]1OC[C@H](C[C@@H]2O[C@H]2[C@@H](C)[C@H](C)O)[C@@H](O)[C@H]1O [Mupirocin calcium]	-0.73
Cc1cc(C)nc(NS(=O)(=O)c2ccc(N)cc2)n1 [Sulfamethazine Sodium Salt]	0.49
CCN(CC)CCNC(=O)c1cc(Cl)c(N)cc1OC [Metoclopramide]	-1.14
O=C1[C@H]2CCCC[C@H]2C(=O)N1CCCCN1CCN(c2nsc3ccccc23)CC1 [Perospirone hydrochloride]	0.14
CC1=C(C(=O)OCCN(Cc2ccccc2)c2ccccc2)C(c2cccc([N+](=O)[O-])c2)C(P2(=O)OCC(C)(C)CO2)=C(C)N1 (stereo unspecified) [Efonidipine]	-1.56
CS(=O)(=O)c1ccc([C@@H](O)[C@@H](CF)NC(=O)C(Cl)Cl)cc1 [Florfenicol]	0.5
